Our source for the growth values is PubChem BioAssay (NCI).

Structures are written as SMILES. Compounds without any hit were thinned out: in the full panel of roughly 83,000, 20% have a hit.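 How to read the values: 0–100, growth inhibition (40 = 60% inhibited); 0, no net growth; -100 to 0, cell death (-40 = 40% of starting cells died; -100 = all dead).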 Values without a mark were called inactive. The source made the active and inactive calls. Rule for the calls: active = growth percent below 10; inactive = the rest.

Test systems include DU-145 prostate; K-562 leukemia; MALME-3M melanoma; MDA-MB-231 breast; RXF 393 renal; SF-268 CNS; SF-295 CNS; SF-539 CNS; UACC-257 melanoma; M14 melanoma; HCT-15 colon; HT29 colon; SNB-75 CNS; SNB-19 CNS; U251 CNS; PC-3 prostate; SK-MEL-5 melanoma; UACC-62 melanoma; LOX IMVI melanoma; SK-MEL-28 melanoma.
Holding throughout (assay): NCI-60 one-dose screen, 48 h (100 = growth as untreated, 0 = no growth, -100 = all killed)
Conditions in all cases: 10 µM unless noted

Take `COc1ccc(C(=O)O)cc1.[Ag]`: the growth in the assay with DU-145 prostate was 106%; with K-562 leukemia, -27.4% (active); in the assay on MALME-3M melanoma, -51.3% (active); in the assay on MDA-MB-231 breast, 103%; with RXF 393 renal, 100%; in the assay on SF-268 CNS it was 97%. In addition, the growth was 114% in the assay with SF-295 CNS; 94.9% with SF-539 CNS; 94.9% in the assay on UACC-257 melanoma; 106% in the assay on M14 melanoma; 102% in the assay with HCT-15 colon; 103% in the assay with HT29 colon. Also, the growth with SNB-75 CNS is 110%; with SNB-19 CNS, 106%; in the assay with U251 CNS, 103%; in the assay on PC-3 prostate, 77.1%; in the assay with SK-MEL-5 melanoma, 46.5%; in the assay with UACC-62 melanoma it was 108%. Also, the growth in the assay on LOX IMVI melanoma is 88.7%.

`CC(=O)Cc1ccccn1`: the growth was 107% with DU-145 prostate; 100% in the assay with K-562 leukemia; 106% in the assay on MALME-3M melanoma; 105% in the assay with MDA-MB-231 breast; 119% in the assay with RXF 393 renal; 98.7% in the assay on SF-268 CNS. Also, the growth with SF-295 CNS was 84.1%; with SF-539 CNS, 99.7%; in the assay on UACC-257 melanoma it was 103%; in the assay with M14 melanoma, 102%; with HCT-15 colon, 98.6%; in the assay with HT29 colon, 95.9%. Further, the growth in the assay on SNB-75 CNS is 104%; with SNB-19 CNS, 114%; in the assay on U251 CNS, 93.5%; in the assay with PC-3 prostate it was 94.8%; with SK-MEL-5 melanoma it was 105%; in the assay on UACC-62 melanoma it was 108%. For the same compound, the growth was 103% in the assay on LOX IMVI melanoma and 106% in the assay with SK-MEL-28 melanoma.

Regarding `C=C1C[C@@]2(C)C(CC[C@]3(C)C2CC=C2C4CC(C)(C)C[C@@H](OC(=O)/C(C)=C\C)[C@]4(C(=O)O)CC[C@]23C)C(C)(C)C1=O` (stereo not given in full), the growth is 10.3% in the assay on DU-145 prostate; 1.39% (active) in the assay on K-562 leukemia; 36.5% in the assay on MALME-3M melanoma; 22.7% with MDA-MB-231 breast; -75.6% (active) in the assay with RXF 393 renal; 50.4% with SF-268 CNS. The growth in the assay with SF-295 CNS was 59.8%; in the assay on SF-539 CNS, -19.8% (active); in the assay on UACC-257 melanoma, 17.1%; with M14 melanoma it was -14.2% (active); in the assay with HCT-15 colon, -16.7% (active); with HT29 colon, -20.1% (active). In addition, the growth in the assay on SNB-75 CNS was 52.5%; with SNB-19 CNS, 27.6%; with U251 CNS, -47.9% (active); in the assay on PC-3 prostate it was -6.78% (active); in the assay with SK-MEL-5 melanoma it was 26.4%; with UACC-62 melanoma, -12.6% (active). Further, in the assay with LOX IMVI melanoma, the growth was -65.7% (active).

Regarding `COc1cc(C2CC(c3ccc(C)cc3)=NN2C=O)ccc1Oc1ccnc2cc(Cl)ccc12` (stereo not given), the growth in the assay with DU-145 prostate is 89%; with K-562 leukemia, 109%; with MALME-3M melanoma it was 98%; with MDA-MB-231 breast, 36.1%; in the assay on RXF 393 renal, 0.362% (active); with SF-268 CNS it was 16.3%. The growth in the assay with SF-295 CNS is 1.79% (active); in the assay with SF-539 CNS, 4.72% (active); with UACC-257 melanoma it was 103%; in the assay on M14 melanoma it was 106%; in the assay with HCT-15 colon, 97.4%; in the assay on HT29 colon it was 92.3%. For the same compound, the growth with SNB-75 CNS was -36.1% (active); in the assay on SNB-19 CNS, 29.5%; in the assay on U251 CNS, 7.3% (active); in the assay with PC-3 prostate, 85.3%; with SK-MEL-5 melanoma, 97.1%; with UACC-62 melanoma, 55.8%. The growth in the assay on LOX IMVI melanoma is 76%.

For `CC(C)[C@@]12C[C@@H](OC(=O)C3CO3)[C@@](C)(O1)[C@@H]1CC[C@@H](C)[C@H]1[C@@H]2OC(=O)/C=C/c1ccccc1` (stereo not given in full), the growth with DU-145 prostate is 107%; in the assay on K-562 leukemia it was 105%; in the assay on MALME-3M melanoma it was 84%; in the assay on MDA-MB-231 breast, 76.6%; in the assay with RXF 393 renal, 67%; in the assay on SF-268 CNS it was 67.2%. In addition, the growth with SF-295 CNS is 101%; in the assay with SF-539 CNS it was 90.7%; with UACC-257 melanoma, 74.7%; with M14 melanoma, 101%; in the assay on HCT-15 colon it was 98.1%; with HT29 colon it was 93.9%. Moreover, the growth with SNB-75 CNS was 80.5%; with SNB-19 CNS, 94.4%; in the assay with U251 CNS, 76.1%; in the assay on PC-3 prostate, 86.2%; with SK-MEL-5 melanoma, 97.6%; in the assay on UACC-62 melanoma it was 77.4%. Besides, the growth in the assay on LOX IMVI melanoma was 88.5%.

As for `CC(=O)OC[C@H]1O[C@@H](n2c(=O)cc(N)[nH]c2=O)C(OC(C)=O)[C@@H]1OC(C)=O` (stereo not given in full), the growth in the assay with DU-145 prostate is 108%; with K-562 leukemia, 108%; in the assay with MALME-3M melanoma, 98.4%; with MDA-MB-231 breast, 107%; in the assay with RXF 393 renal it was 104%; with SF-268 CNS, 97.9%. Moreover, the growth in the assay on SF-295 CNS was 94.2%; with SF-539 CNS, 98%; in the assay with UACC-257 melanoma, 98%; in the assay with M14 melanoma, 91.3%; in the assay on HCT-15 colon it was 99.7%; with HT29 colon, 106%. For the same compound, the growth in the assay on SNB-75 CNS was 75.9%; in the assay with SNB-19 CNS it was 98.7%; with U251 CNS, 97.7%; with PC-3 prostate, 95.3%; in the assay on SK-MEL-5 melanoma it was 99.5%; with UACC-62 melanoma, 94.6%. In addition, the growth in the assay with LOX IMVI melanoma was 99.9%.

In the case of `OCCN(CCO)c1ccc2ccccc2c1`, the growth in the assay with DU-145 prostate was 103%; in the assay with K-562 leukemia, 106%; in the assay with MALME-3M melanoma it was 102%; with MDA-MB-231 breast it was 108%; in the assay on RXF 393 renal it was 125%; in the assay with SF-268 CNS, 96.8%. In addition, the growth was 98.9% in the assay on SF-295 CNS; 96.7% in the assay on SF-539 CNS; 110% in the assay on UACC-257 melanoma; 90.7% in the assay with M14 melanoma; 98.4% in the assay with HCT-15 colon; 94.3% in the assay on HT29 colon. In addition, the growth in the assay on SNB-75 CNS was 88.1%; with SNB-19 CNS, 104%; in the assay on U251 CNS, 104%; in the assay on PC-3 prostate, 83.2%; in the assay on SK-MEL-5 melanoma, 100%; in the assay on UACC-62 melanoma, 91.4%. The growth in the assay on LOX IMVI melanoma was 91.4%; with SK-MEL-28 melanoma, 108%.

On to `CCCCCCCCN(CCCCCCCC)C(=O)CCl`, for which the growth is 110% in the assay with DU-145 prostate; 105% in the assay on K-562 leukemia; 84.8% in the assay on MALME-3M melanoma; 104% in the assay with MDA-MB-231 breast; 103% with RXF 393 renal; 99% with SF-268 CNS. For the same compound, the growth in the assay on SF-295 CNS is 106%; with SF-539 CNS, 106%; with UACC-257 melanoma it was 112%; in the assay on M14 melanoma it was 104%; in the assay on HCT-15 colon it was 96.1%; in the assay with HT29 colon, 114%. For the same compound, the growth in the assay with SNB-75 CNS is 95.4%; in the assay on SNB-19 CNS, 97.5%; with U251 CNS it was 101%; with PC-3 prostate, 85.6%; with SK-MEL-5 melanoma, 88.6%; in the assay with UACC-62 melanoma it was 82.9%. For the same compound, the growth with LOX IMVI melanoma was -63.3% (active); in the assay with SK-MEL-28 melanoma it was 110%.
